In PubChem BioAssay (NCI):
This is part of a sample that, as a whole, favours compounds with a hit. Of some 79,000 tested, about 15% had one in any assay. No stated cut-off is given here; in the data, active means growth inhibition above about 70%; inactive means the rest.

Tests used:
[1] = NCI Yeast Anticancer Drug Screen. Data for the rad50 strain (AID 155);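 further: 0% = growth of vehicle-only cultures of the same strain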; conditions: S. cerevisiae rad50 strain growth inhibition; at 50.0 µM; hits give high values
Procedure, shortened: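 Growth of the mutant yeast was measured after compound exposure and referenced to vehicle-treated cultures.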

[2] = NCI Yeast Anticancer Drug Screen. Data for the mec2-1 strain (AID 157); conditions: S. cerevisiae mec2-1 strain, at 50.0 µM, hits give high values
Procedure, shortened: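 Using mec2-1 yeast: add compound, measure growth, express inhibition versus vehicle-treated cultures.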

[3] = NCI Yeast Anticancer Drug Screen. Data for the sgs1 mgt1 strain (AID 161);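 further: 0% = growth of cultures given vehicle only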; conditions: S. cerevisiae sgs1 mgt1 strain, at 50.0 µM, hits give high values
Procedure, shortened: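 This yeast growth screen uses a strain with defined DNA-repair lesions; compound-treated growth is compared with vehicle-treated growth.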

[4] = NCI Yeast Anticancer Drug Screen. Data for the cln2 rad14 strain (AID 165);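 further: 0% = growth equal to vehicle treated cultures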; conditions: S. cerevisiae cln2 rad14 strain, at 50.0 µM, hits give high values
Procedure, shortened: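 Yeast strain cln2 rad14, bearing defects in cell cycle control and DNA repair, serves as the test system; values reflect growth inhibition compared with vehicle.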

[5] = NCI Yeast Anticancer Drug Screen. Data for the bub3 strain (AID 167); conditions: S. cerevisiae bub3 mutant strain, at 50.0 µM, hits give high values
Procedure, shortened: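 Whole-cell yeast assay. The mutant strain was incubated with compounds, and growth inhibition was determined by comparison with vehicle-treated cells.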

[6] = NCI Yeast Anticancer Drug Screen. Data for the mlh1 rad18 strain (AID 175); conditions: S. cerevisiae mlh1 rad18 strain growth inhibition; at 50.0 µM; hits give high values
Procedure, shortened: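 Steps: expose repair-defective yeast to compound; measure growth; express inhibition against vehicle-treated controls.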

Measured: growth inhibition

CN(CCC(=O)O)C1=Nc2ccc(Cl)cc2C(c2ccccc2)=[N+]([O-])C1
inactive: [1] 1.75% | [2] 6.15% | [3] -14.2% | [4] -1.4% | [5] 16.2% | [6] 6.85%

Cc1ccc(S(=O)(=O)N/N=C(\CCN2CCCC2)CC(c2ccccc2)c2c(O)c3ccccc3oc2=O)cc1 (stereo not given)
inactive: [1] 14.6% | [2] 9.1% | [3] 20.8% | [4] 21.8% | [5] 9.95% | [6] 17.6%

Cc1ccc(C[N+](C)(C)C)cc1
inactive: [1] 10.6% | [2] -17.6% | [3] 6.7% | [4] 12.1% | [5] -10.1% | [6] 4.5%

CCCCOCCOC(=O)CCl
inactive: [1] 9.1% | [2] -21.1% | [3] 33% | [4] -14.8% | [5] -4.95% | [6] 14.8%

c1ccc(-c2ccc[n+](CC[n+]3cccc(-c4ccccn4)c3)c2)nc1
inactive: [1] 0.3% | [2] -9.4% | [3] -25.4% | [4] -11.4% | [5] -0.1% | [6] 8.45%

CC1CC(C)(C)[N+](C)(CCC(C(N)=O)(c2ccccc2)c2ccccc2)C1 (stereo not given)
inactive: [1] -8.2% | [2] -5.15% | [3] -7.8% | [4] 12.3% | [5] -16.4% | [6] 3.05%

N#Cc1ccc(Cl)cc1
inactive: [1] 9.65% | [2] -21.7% | [3] 6.25% | [4] -2.6% | [5] -4.7% | [6] 7.9%

CC(C)CC1N=C(NN=C(CCl)CCl)SP1(=O)NCCCCCCNP1(=O)SC(NN=C(CCl)CCl)=NC1CC(C)C (stereo not given)
inactive: [1] 2.95% | [2] 12.1% | [3] 11.4% | [4] -11.7% | [5] 15.9% | [6] 13.8%

C=CC1CN2CCC1CC2C(O)c1ccnc2ccccc12 (stereo not given) (tested in a mixture with another compound)
inactive: [1] -3.9% | [2] -17.1% | [3] -5.4% | [4] -4.05% | [5] -1.4% | [6] 1.75%

CC1=CC(=O)CCC12CCOC2=O (stereo not given)
inactive: [1] -54.1% | [2] -20.1% | [3] -21.3% | [4] -40.6% | [5] -13.2% | [6] -7.55%

CCOP(=O)(OCC)C(=O)N(CC)CC
inactive: [1] 12.2% | [2] 21.9% | [3] 10.6% | [4] 7.15% | [5] 20.8% | [6] 1.45%

Cc1cccc(Cl)c1OP(=O)(Oc1c(C)cccc1Cl)Oc1c(C)cccc1Cl
inactive: [1] -10.4% | [2] -7.8% | [3] -19.3% | [4] -19.3% | [5] 2.25% | [6] -51.4%

[CH3][Sn]([Cl])([Cl])[c]1ccccc1
inactive: [1] -22.9% | [2] 2.05% | [3] 8.7% | [4] -18.5% | [5] -12.8% | [6] 1.6%

O=C1CCCN1
inactive: [1] -8.1% | [2] -1.7% | [3] 3.1% | [4] -4.85% | [5] -0.2% | [6] -11.7%

O=NN(c1ccccc1)c1ccccc1
inactive: [1] 12.2% | [2] 9.8% | [3] -8.6% | [4] -22.3% | [5] -10.1% | [6] 34.5%

COS(=O)(=O)c1ccc(C)cc1
inactive: [1] 24.2% | [2] -1.85% | [3] -8.2% | [4] 12.7% | [5] -7.7% | [6] -3.75%

CN(C)c1ccc(C=O)cc1.[C-]#[O+].[C-]#[O+].[C-]#[O+].[Cr]
inactive: [1] -66.2% | [2] -35.5% | [3] -57.5% | [4] 1% | [5] -18.4% | [6] -38.9%

CCOC(=O)C(Br)CBr (stereo not given)
inactive: [1] 6.35% | [2] -17.9% | [3] 4.85% | [4] -2.3% | [5] -16.1% | [6] 23.1%

CN(C)C(=O)Oc1cc(O)cc([N+](=O)[O-])c1
inactive: [1] -5.45% | [2] -11.1% | [3] -10.8% | [4] -6.35% | [5] 24.1% | [6] -28.1%

Cc1cccc(C#N)c1
inactive: [1] 3.55% | [2] -26.1% | [3] 1.2% | [4] -1.4% | [5] -7% | [6] -0.05%
